esBAF inh: Bmi1 luciferase reporter increase in mESCs, primary screen, esBAF inhibitor project, mouse ES cells, Bmi1 luciferase knock-in, single point | 24 h; 100% = twice the neutral-well signal | reporter increase, % at 12.5 µM | 2% of 350,000 active; in the data active = activation above about 40%;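 also: 0% = median of the plate's neutral control wells and 100% = double that signal; a rise in the Bmi1 reporter signal indicates esBAF inhibition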
Jurkat NFkB inh: inhibitors of induced NF-kB luciferase reporter, primary screen, TCR NF-kB activation inhibitor project, cell-based, luminescence, uHTS; inhibition, % at 4 µM; Jurkat, PMA/ionomycin-induced NF-kB luciferase reporter; AID 435003, 2010; 0.53% of 330,000 active; in the data active = inhibition above about 50%
Gli-Sufu block: Gli-Sufu pathway antagonists, primary screen, luciferase luminescence, Sufu-KO-LIGHT cells, uHTS; Sufu-KO-LIGHT fibroblasts, Gli luciferase reporter luminescence; inhibition, % at 5 µM; 0.74% of 340,000 active; AID 588413, 2011;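 active = inhibition above about 55%, limit read from the data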;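 also: 0% = DMSO-treated cells and 100% = wells with medium but no cells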
SMARCA2 activ: SMARCA2 (BRM) function activators, primary screen, cell-based, luminescence, high throughput; MG213 cells, MMTV-luciferase reporter, dexamethasone, overnight; activation, % at 9.1 µM; 1% of 370,000 active; AID 652017, 2013; in the data active = activation above about 7.8%;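 also: 0% = vehicle wells and 100% = reference activator wells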
697 NFkB inh: inhibitors of PMA/ionomycin-induced NF-kB reporter, 697 cells, primary screen, B-cell NF-kB inhibitor project, cell-based, luminescence, uHTS; 697 B-cell NF-kB luciferase reporter, 16 h; inhibition, % at 4 µM; 0.33% of 330,000 active; AID 435022, 2010; in the data active = inhibition above about 35%
697 NFkB conf: PMA/ionomycin-induced NF-kB reporter inhibitors, 697 retest, confirmation, B-cell NF-kB inhibitor project, cell-based, luminescence, single concentration; 697 B-cell NF-kB luciferase, 16 h; shares compounds with 697 NFkB inh; 35% of 2,000 active; inhibition, % at 4 µM; in the data active = inhibition mostly above about 28%, no sharp cut-off; inactive = mostly below about 22%
Gli-Sufu confirm: Gli-SUFU pathway antagonists, confirmation, single concentration, luciferase luminescence, Sufu-KO-LIGHT cells. shares compounds with Gli-Sufu block. Gli luciferase reporter. inhibition, % at 5 µM. 40% of 2,500 active. AID 602428, 2012;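 active = mean inhibition at 5 µM reaching about 45%, limit read from the data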;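 also: plate controls were DMSO-treated cells for no effect and wells lacking cells for full effect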
Gli cytotox: cytotoxicity in Sufu-KO-LIGHT cells, confirmation, cytotoxicity control for Gli-SUFU antagonist project, cell-based, ATP luminescence, single concentration; shares compounds with Gli-Sufu block; cytotoxicity, % at 5 µM; 32% of 2,500 active; AID 651994, 2013;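 active = mean cytotoxicity at 5 µM above about 25%, limit read from the data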;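 also: cells exposed to compound overnight for roughly 16 to 18 hours; plate controls were DMSO wells with cells for no effect and medium without cells for full effect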
Wnt3a cs: Wnt3a reporter signal inhibition, confirmation, counter-screen for Gli-SUFU antagonist project, Wnt-LIGHT cells, luminescence, single concentration. shares compounds with Gli-Sufu block. Wnt3a-driven luciferase reporter. inhibition, % at 6.25 µM. 20% of 2,500 active. AID 651995, 2013;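 active = mean inhibition above about 25%, limit read from the data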
Numbers without * were called inactive; i = inactive; nt = not tested or not shown. The list is not random: actives were taken first. Their share in the collection is about 3.3%.

SMILES	esBAF inh	Jurkat NFkB inh	Gli-Sufu block	SMARCA2 activ	697 NFkB inh	697 NFkB conf	others
O=C(Cc1nnc(NC(=O)c2ccccc2)s1)N/N=C\c1ccc(O)c(O)c1	1	-7	5	1	-16	nt
CCOC(=O)c1c(C)[nH]c(C(=O)C(C)Sc2ccc(Cl)cc2)c1C (stereo not given)	nt	5	11	4	-2	nt
COc1ccc(Cc2nc(-c3ccc(NC(=O)c4cccnc4)cc3)no2)cc1	nt	-4	13	-1	51*	33*
CCCCc1nnc(NC(=O)CSCc2cc(=O)n3cc(C)sc3n2)s1	3	1	51	-1	3	nt	Gli-Sufu confirm=14;Gli cytotox=10;Wnt3a cs=-12
Cc1ccc(Nc2nc(N)nc(-c3oc4ccccc4c3C)n2)cc1	nt	37	12	nt	-480	i
CCc1nc(N=Nc2c(O)[nH]c3ccccc23)c2c3c(sc2n1)CCC3	6	2	nt	1	37*	7
COCC#Cc1cnc2c(c1)C(=O)N([C@H](C)CO)C[C@H](C)[C@H](CN(C)C)O2	-1	nt	nt	nt	nt	nt
Cc1ccc(-c2nn(C)c(=O)c3ccccc23)cc1S(=O)(=O)N1CCOCC1	nt	13	51	-4	14	nt	Gli-Sufu confirm=22;Gli cytotox=20;Wnt3a cs=16
COc1ccc(C2CC(C(F)(F)F)n3nc(C(=O)N(C)Cc4cn(C)nc4C)c(Cl)c3N2)cc1 (stereo not given)	-16	-2	0	0	-26	nt
CC1CC(C)(C)Nc2ccc(OC(=O)c3ccco3)cc21 (stereo not given)	-67	4	9	-6	53*	63*
COc1ccccc1CN(Cc1nc2ccccc2c(=O)[nH]1)S(=O)(=O)c1ccc(C)cc1	-5	-7	53	-3	-2	nt	Gli-Sufu confirm=40;Gli cytotox=7;Wnt3a cs=-2
C[C@H]1CN([C@@H](C)CO)C(=O)c2cc(NC(=O)c3ccncc3)ccc2O[C@H]1CN(C)S(=O)(=O)c1ccc(Cl)cc1	-2	nt	nt	nt	nt	nt
CCOc1ccc(N=C(NN)c2ccc3ccccc3n2)cc1	nt	13	64*	-5	-252	-43	Gli-Sufu confirm=73*;Gli cytotox=14;Wnt3a cs=81*
Cc1cccc(Nc2nc(N3CCOCC3)nc(N3CCOCC3)n2)c1	2	-25	22	0	31	nt
O=C(NCCOC(=O)c1ccc(C(=O)OCCNC(=O)c2ccccc2)o1)c1ccccc1	5	-14	54	0	-3	nt	Gli-Sufu confirm=13;Gli cytotox=5;Wnt3a cs=4
Cc1ccc(/C=C2/SC(=S)N(CCCC(=O)Nc3ccc(O)cc3)C2=O)cc1	-89	2	62*	-7	88*	93*	Gli-Sufu confirm=67*;Gli cytotox=26*;Wnt3a cs=35*
COc1cccc(Cn2c(C3CC3)nc3ccc(NC(=O)c4ccco4)cc3c2=O)c1	nt	nt	nt	1	nt	nt
O=C(Nc1ccc(NC(=O)c2cc3ccccc3o2)cc1)c1ccc2c(c1)OCCO2	nt	9	52	1	72*	59*	Gli-Sufu confirm=61*;Gli cytotox=2;Wnt3a cs=88*
COCCNC(=O)C[C@H]1C=C[C@@H](NC(=O)NC2CCCC2)[C@H](CO)O1	-2	nt	nt	nt	nt	nt
CCOC(=O)c1sc(NC(=O)Nc2ccccc2F)nc1C	-65	-140	51	-2	-443	-439	Gli-Sufu confirm=41;Gli cytotox=49*;Wnt3a cs=85*
Cc1ccc(/C=C2\SC(=S)N(CCCC(=O)NNC(=O)c3ccccc3O)C2=O)cc1	-86	30	60*	-10	88*	76*	Gli-Sufu confirm=59*;Gli cytotox=14;Wnt3a cs=100*
CC(=O)c1cn(CCOc2cc(C)ccc2C)c2ccccc12	-15	48	68*	-4	65*	83*	Gli-Sufu confirm=64*;Gli cytotox=21;Wnt3a cs=46*
CCCNC(=O)N(C)C[C@@H]1Oc2ncc(C#Cc3ccncc3)cc2C(=O)N([C@@H](C)CO)C[C@H]1C	0	nt	nt	nt	nt	nt
c1ccc(CSc2ncnc3c2oc2ccccc23)cc1	nt	-1	3	-2	-13	nt
CCN(CC(=O)Nc1c(F)cccc1F)C(=O)c1cc(S(=O)(=O)N(CC)CC)ccc1N1CCCCC1	11	5	52	3	66*	49*	Gli-Sufu confirm=42;Gli cytotox=6;Wnt3a cs=19
SMILES	esBAF inh	Jurkat NFkB inh	Gli-Sufu block	SMARCA2 activ	697 NFkB inh	697 NFkB conf	others
CNC(=O)CSc1nc2nn(-c3ccccc3)c(=O)c-2c2n1CCCCC2	-3	-1	56*	nt	35*	38*	Gli-Sufu confirm=23;Gli cytotox=6;Wnt3a cs=-28
CO[C@@H]1CN(C)C(=O)c2ccc(NC(=O)C3CC3)cc2OC[C@@H](C)N(C(=O)Nc2ccc(C(F)(F)F)cc2)C[C@H]1C	5	nt	nt	nt	nt	nt
CO[C@H]1CN(C)C(=O)c2cc(NC(=O)C3CC3)ccc2OC[C@H](C)N(Cc2cccc(F)c2)C[C@H]1C	-1	nt	nt	nt	nt	nt
O=C(C[C@@H]1CC[C@H](NS(=O)(=O)c2ccc(F)cc2)[C@@H](CO)O1)NCc1ccc(Cl)c(Cl)c1	24	nt	nt	nt	nt	nt
COc1ccc(-n2nnnc2S(=O)(=O)CC(=O)N2CCCCC2)cc1	13	15	6	-6	39*	60*
Fc1ccc(C2=Nn3c(nnc3-c3n[nH]c4c3CCC4)SC2)cc1	1	-9	18	0	44*	53*
O=c1cc(N2CCN(c3ccccc3)CC2)[nH]c(=O)n1-c1ccccc1Cl	-8	6	-4	-3	18	nt
CC(=O)c1cccc(NC(=O)NC2CCCCCCC2)c1	nt	-24	-27	1	-29	nt
CC(C)C#Cc1ccc2c(c1)O[C@H](CN(C)CC1CC1)[C@H](C)CN([C@H](C)CO)S2(=O)=O	10	nt	nt	nt	nt	nt
COc1ccccc1N(Cc1ccccc1)S(=O)(=O)c1cccc(C(=O)Nc2ccc(C)cn2)c1	14	-10	17	-2	-29	nt
N#Cc1cccc(-c2ccc3c(c2)[C@H]2[C@H](CCN2S(=O)(=O)c2ccccc2)[C@@H](CO)N3)c1	-2	nt	nt	nt	nt	nt
C/C=C/c1ccc2c(c1)O[C@H](CN(C)C(=O)CN1CCOCC1)[C@@H](C)CN([C@@H](C)CO)S2(=O)=O	-6	nt	nt	nt	nt	nt
COc1ccc(-c2n(Cc3ccccc3)c3ccccc3[n+]2Cc2ccccc2)cc1	nt	45	72*	-2	41*	33*	Gli-Sufu confirm=77*;Gli cytotox=33*;Wnt3a cs=-24
O=[N+]([O-])c1ccc(-c2cn(-c3ccccc3F)c(=S)[nH]2)cc1	nt	-80	-42	2	-69	nt
CCOC(=O)Cc1ccc(NC(=O)c2ccc(C(C)(C)C)cc2)cc1	-72	47	60*	-7	90*	64*	Gli-Sufu confirm=68*;Gli cytotox=22;Wnt3a cs=101*

Screening results from PubChem.
